Experimental findings from PubChem BioAssay AID720540 (National Center for Advancing Translational Sciences (NCATS), 2013) are described below.

The structures appear in SMILES notation. The whole screen tested about 1,300 compounds, of which about 460 (35%) were called active. Inconclusive results (about 39%) are left out. Calls follow the shape of the dose curve; as a rule, active = well fitted inhibition curve with a large enough effect; inconclusive = small, poorly fitted or top-dose-only effect; inactive = flat fitted curve, though single readings scatter. This is one part of the list.

The target of the test is Protein phosphatase EYA2 (Homo sapiens) (UniProt O00167). Put plainly: qHTS for Inhibitors of the Phosphatase Activity of Eya2: Confirmatory Assay for Cherry-picked Compounds. Also: nearly all actives have a fitted effect of over 65% in size. As to conditions: purified EYA2 phosphatase activity, qHTS confirmation; series mostly up to 46.1 µM. An excerpt: The Eya protein family is an essential co-activator of the Six1 transcription factor. Six1 is a developmental gene that is abnormally re-expressed in a large percentage of breast cancers. This over-expression plays a causal role in the initiation and metastatic development of breast cancers. The Eya family of protein is also found to contain a unique HAD phosphatase domain with protein tyrosine phosphatase activity which can potentially play a role in Six1-mediated breast tumorigenesis. Recently, Eya2 is found to dephosphorylate the histone variant H2AX and direct cells towards DNA repair instead of apoptosis in the event of DNA damage.
Sequence of Protein phosphatase EYA2 (Homo sapiens) (O00167 whole entry, looked up, the tested form may be a part): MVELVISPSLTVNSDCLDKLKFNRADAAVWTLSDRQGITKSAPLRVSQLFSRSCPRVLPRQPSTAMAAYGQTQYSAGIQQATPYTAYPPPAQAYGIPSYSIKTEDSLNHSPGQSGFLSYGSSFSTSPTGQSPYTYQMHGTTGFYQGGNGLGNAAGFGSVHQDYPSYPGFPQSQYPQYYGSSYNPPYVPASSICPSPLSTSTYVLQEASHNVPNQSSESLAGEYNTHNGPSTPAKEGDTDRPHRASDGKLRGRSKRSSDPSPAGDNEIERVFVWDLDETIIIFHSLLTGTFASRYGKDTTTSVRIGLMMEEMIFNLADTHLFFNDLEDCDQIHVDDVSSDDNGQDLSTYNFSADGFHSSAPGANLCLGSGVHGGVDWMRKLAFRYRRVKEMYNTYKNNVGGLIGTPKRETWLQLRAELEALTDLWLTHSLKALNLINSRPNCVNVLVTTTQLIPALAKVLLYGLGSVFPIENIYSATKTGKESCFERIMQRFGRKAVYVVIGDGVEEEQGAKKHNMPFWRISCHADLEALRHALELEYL
A 1536 well format, fluorescence based qHTS assay was developed and used to target the phosphatase activity of Eya2 (AID 488837). Inhibitors found against Eya2 could serve as potential therapeutic tools to inhibit Six1-mediated breast tumorigenesis and to increase the efficiency of radiation and certain chemo therapy. This assay assessed the activity of the primary screen cherry-picked compounds against Eya2. Inhibition is the desired outcome for this assay.
NIH Chemical Genomics Center [NCGC]
NIH Molecular Libraries Probe Centers Network [MLPCN]
Assay Submitter (PI): Rui Zhao, University of Colorado Denver
Eya2 enzyme and 3-O-methyl-fluorescein phosphate (OMFP) substrate working solutions were reconstituted in the buffer reagent consist of 50 mM HEPES pH 7.5, 50 mM NaCl, […], 0.05% BSA and 1 mM DTT. One and a half microliter of 0.2 uM Eya2 working solution was dispensed in a 1536 well Greiner plate (black, medium bind). Twenty-three nanoliter of test compounds and control compound EGTA was transferred to the assay plate using the Kalypsys robotic system equipped with a 1536 pin head. The plate was incubated at room temperature for 10 minutes. One and a half microliter of the 50 uM the OMFP substrate was then dispensed to the assay plate and incubated at room temperature for additional 10 min. The fluorescence signal was read using the PerkinElmer ViewLux plate reader using a 485 nm excitation and 525 nm emission filters. The data was normalized to the positive control for maximum inhibition and DMSO treated wells as negative control.
In general terms: Quantitative high-throughput screening tests each substance at several concentrations.
Take `O=C(Nc1nc(-c2ccccn2)cs1)C1CC(=O)N(c2ccc3c(c2)OCCO3)C1` (stereo unspecified): the Potency is 7.57 µM (active).
As to `CCC(=O)NC(c1ccc(OC)c(OC)c1)c1cc(Cl)c2cccnc2c1O` (stereo unspecified), the Potency is 1.69 µM (active).
`O=C(O)c1cccc(Nc2nc(-c3ccccc3)nc3ccccc23)c1`: the Potency was 9.53 µM (active).
Consider `O=C(Nc1cc([N+](=O)[O-])ccc1O)c1cccc(C(=O)Nc2cc([N+](=O)[O-])ccc2O)c1`, for which the Potency was 3.79 µM (active).
Regarding `Cc1ccc(C(=O)CSc2nnc(CNc3nc(-c4ccccc4)cs3)n2C)cc1`, the Potency is 7.57 µM (active).
Take `O=C(O)CC(C(=O)O)N1C(=O)/C(=C/C=C/c2ccco2)SC1=S` (stereo unspecified): the Potency was 3.79 µM (active).
Regarding `CN(C)c1ccc(/C=C2\C(Cl)=Cc3ccccc32)cc1`, the Potency was 5.36 µM (active).
Take `COc1cc(NC(=O)c2cccs2)c(OC)cc1NC(=O)Nc1ccc(F)cc1`: the Potency result was “inactive”.
`O=C(Nc1nc2ccc(F)cc2s1)C1=NN(c2ccccc2)C(=O)CC1`: the Potency result was “inactive”.
Consider `CCOC(=O)C1=C(COC(=O)CCOc2ccccc2)NC(=O)NC1C` (stereo unspecified), for which the Potency result was “inactive”.
Take `COc1cc(N(C)C)c(OC)cc1/C=C1\C=Cc2ccccc21`: the Potency was 5.36 µM (active).
For `CCOC(=O)Cc1nnc(NC(=O)C(CC)Sc2nnc3c4ccccc4n(C)c3n2)s1` (stereo unspecified), the Potency is 16.9 µM (active).
Take `CCc1c(C)nc(Nc2nc(C)c3ccc(OC)cc3n2)[nH]c1=O`: the Potency is 3.79 µM (active).
As to `Cn1c(=O)c2cc(S(=O)(=O)Nc3cccc(F)c3)ccc2n(C)c1=O`, the Potency result was “inactive”.
In the case of `Cc1csc(NC(=O)CSc2ccc(-c3ccccn3)nn2)n1`, the Potency was 4.26 µM (active).
In the case of `C[C@H](CCC(=O)NCC(=O)O)[C@H]1CC[C@H]2[C@@H]3[C@H](O)C[C@@H]4C[C@H](O)CC[C@]4(C)[C@H]3C[C@H](O)[C@]12C`, the Potency entry is “inactive”.
Take `Nc1nc2cc3ccccc3cc2[nH]c1=O`: the Potency entry is “inactive”.
For `O=C(CSc1nc(-c2ccccc2)nc2c1Cc1ccccc1O2)Nc1ccc(C(=O)O)cc1`, the Potency was 7.57 µM (active).
For the molecule `CN=c1scc(C)n1/N=C/c1ccc2c(c1)OCO2`, the Potency result is “inactive”.
On to `COc1ccc(-n2c(SCC(=O)Nc3cc(C(=O)O)ccc3C)nc3ccccc3c2=O)cc1Cl`, for which the Potency was 8.49 µM (active).
In the case of `CC1=C(/C=C/C(C)=C/C=C/C(C)=C/C(=O)Nc2ccc(O)cc2)C(C)(C)CCC1`, the Potency result was “inactive”.
Consider `CC1(C)CC(=O)c2c(oc3ccc(NS(=O)(=O)c4cccc5cccnc45)cc23)C1`, for which the Potency result is “inactive”.
In the case of `O=C(Cc1ccc(F)cc1)Oc1ccc(C(=S)N2CCCC2)cc1`, the Potency is 15.1 µM (active).
In the case of `NCC(=O)Nc1ccc(Cl)cc1C(=O)c1ccc[nH]1`, the Potency entry was “inactive”.
Take `COc1ccc(Nc2cc3n(c(=O)n2)CCc2cc(OC)c(OC)cc2-3)c(C)c1`: the Potency is 15.1 µM (active).
On to `Cc1ccccc1-c1cnc(C(O)c2c(C)cccc2C)[nH]1` (stereo unspecified), for which the Potency result was “inactive”.
`CC1=C(C(=O)N2CCOCC2)CC(CC(=O)NC(c2ccccc2)c2ccccc2)C(=O)N1Cc1ccc(C(C)(C)C)cc1` (stereo unspecified): the Potency entry was “inactive”.
On to `O=C(Nc1ccc(S(=O)(=O)Nc2cnc3ccccc3n2)cc1)c1ccc(Cl)c([N+](=O)[O-])c1`, for which the Potency was 16.9 µM (active).
To `CC(C)Nc1nnc(SCC(=O)Nc2ccc3c(c2)C(=O)c2ccccc2C3=O)s1` belongs 6.75 µM (active).
On to `COc1ccccc1Nc1cc(C)nc2c(C)ccc([N+](=O)[O-])c12`, for which the Potency is 19 µM (active).
The entry for `OC(COc1ccc2cc(Br)ccc2c1)Cn1ccnc1` (stereo unspecified) is “inactive”; for `O=C(Oc1ccc(C(=S)N2CCOCC2)cc1)c1ccccc1` it is 16.9 µM (active); for `O=C(O)c1cc(-c2ccc(/C=C3\NC(=O)N(c4ccc(Cl)cc4)C3=O)o2)ccc1Cl` it is 8.49 µM (active).
Turning to `Nn1c(SCC(=O)Nc2ccc3c(c2)OCCO3)nnc1-c1ccccn1`, the Potency is 21.3 µM (active).
For `Cc1ccc2cc(NC(=O)CC(CC(=O)O)c3ccccc3)ccc2n1` (stereo unspecified), the Potency was 19 µM (active).
Regarding `Cc1cc(Nc2ccc([N+](=O)[O-])cc2)c2ccccc2n1`, the Potency entry is “inactive”.
For `Cn1c(-c2cc(Cl)ccc2O)nc2c1c(=O)[nH]c(=O)n2Cc1ccccc1`, the Potency result is “inactive”.
`CC1CCN(CC2C(=O)O[C@@H]3C[C@@]4(C)CCC[C@H](C)C4=C[C@H]23)CC(C)(C)C1` (stereo partly specified): the Potency entry is “inactive”.
`CCN(CC)c1ccc(/C=N/N2CCN(Cc3ccccc3Cl)CC2)cc1`: the Potency was 7.57 µM (active).
Regarding `Cc1ccc(CN2CCN(/N=C/c3ccc(C)s3)CC2)c(C)c1`, the Potency is 15.1 µM (active).
With `O=C(Nc1ccccc1)C(Cl)C(=O)c1ccccc1` (stereo unspecified), the Potency result is “inactive”.
As to `C[n+]1ccc(/C=C/c2cc[n+](C)c3ccccc23)c2ccccc21`, the Potency is 9.53 µM (active).
The figure for `Cn1c(=O)cc2c3c(c(N4CCCCC4)ccc31)C(=O)c1ccccc1-2` is 3.38 µM (active); for `CCn1cc(C(=O)N[C@@H](C)C(=O)NCCCn2ccnc2)c(=O)c2cc3c(cc21)OCO3` it is “inactive”; for `O=C(CSc1ccc2nnc(-c3ccccn3)n2n1)Nc1ccccc1F` it is 12 µM (active).
As for `COc1ccc(CC(=O)Nc2cccc(Cl)c2C)cc1S(=O)(=O)N1CCOCC1`, the Potency entry was “inactive”.
Turning to `Cc1[nH]c2ccc(C(=O)OC(C)C(=O)N(C)c3ccccc3)cc2c1C` (stereo unspecified), the Potency result is “inactive”.
As for `COc1cc(N(C)C)ccc1/C=C1\C=Cc2ccccc21`, the Potency was 7.57 µM (active).
Take `O=C(NCc1ccc2c3c(cccc13)C(=O)N2)c1cccs1`: the Potency entry was “inactive”.
The figure for `COc1ccc(C(=O)Nc2nc(-c3ccccn3)cs2)cc1S(=O)(=O)N1CCOCC1` is 1.51 µM (active); for `CCOC(=O)c1ccc(NC(=O)c2nc[nH]c2C(=O)N[C@@H](Cc2ccccc2)C(=O)OC(C)(C)C)cc1` it is “inactive”; for `O=C(SCc1c(O)c2ccccc2oc1=O)c1ccccc1` it is “inactive”.
For the molecule `CC1=C/C(=C\c2ccc(N(C)C)cc2)c2ccccc21`, the Potency is 7.57 µM (active).
For `CC(=O)Nc1ccc(S(=O)(=O)Nc2ccc(N3CCCCC3)cc2)cc1`, the Potency is 8.49 µM (active).
Regarding `C1=Cc2ccccc2/C1=C\c1cc[cH-]c1.[Fe+2].c1cc[cH-]c1`, the Potency was 10.7 µM (active).
On to `Cc1cc(Nc2ccccc2C(=O)O)n(-c2cccc(Cl)c2)n1`, for which the Potency is 6.75 µM (active).
Regarding `O=c1[nH]c(/C=C\c2ccc(O)cc2)nc(O)c1[N+](=O)[O-]`, the Potency result is “inactive”.
The figure for `O=C(/C=C/c1ccccc1)Oc1cccc2cccnc12` is 6.75 µM (active).
Consider `O=C(Oc1ccc2c(c1)OCC2=O)c1ccccc1`, for which the Potency was 4.78 µM (active).
On to `Cc1c(NC(=O)/C(C#N)=C/c2ccc(-c3cc(Cl)ccc3Cl)o2)c(=O)n(-c2ccccc2)n1C`, for which the Potency was 7.57 µM (active).
As to `N#C/C(=C\c1ccc(-c2ccc(C(=O)O)cc2)o1)C(=O)Nc1ccc(F)cc1`, the Potency was 16.9 µM (active).
Take `Cc1cc(NC(=O)CSc2nnc(Nc3ccccc3F)s2)no1`: the Potency entry is “inactive”.
To `COc1ccc(F)cc1-c1cc(NC=O)c2ncc(-c3cccc(C(F)(F)F)c3)n2c1` belongs “inactive”.
In the case of `COc1ccc(CCNC(=O)C(=O)NCc2cccs2)cc1OC`, the Potency result is “inactive”.
As to `O=C(C1=C(O)C(=O)N(c2nc3ccc(Cl)cc3s2)C1c1ccco1)c1ccco1` (stereo unspecified), the Potency was 16.9 µM (active).
`CC1=CC(C)(C)Nc2ccc(OC(=O)CN3C(=O)c4ccccc4C3=O)cc21`: the Potency result is “inactive”.
Turning to `N[C@@H](Cc1cnc[nH]1)C(=O)Nc1ccc2ccccc2c1`, the Potency is 21.3 µM (active).
Regarding `CC(SC1=NCCS1)C(=O)Nc1nnc(-c2ccc(Br)cc2)s1` (stereo unspecified), the Potency was 6.01 µM (active).
`O=C(O)c1ccc2c(c1)C(=O)N(c1cccc(-c3nc4ccccc4s3)c1)C2=O`: the Potency result was “inactive”.
On to `CCC(C)Nc1ccc(NC(C)CC)cc1` (stereo unspecified), for which the Potency is 0.0953 µM (active).
Turning to `CCN(CC)c1ccc(NC(=O)COC(=O)CSc2ccc(Br)cc2C)cc1`, the Potency is 12 µM (active).
As to `O=c1c2ccccc2c(C=Nc2cccc(S(=O)(=O)NC3=NCCCCC3)c2)c(O)n1Cc1ccccc1`, the Potency result was “inactive”.
To `COc1ccc(CNC(=O)c2sc(=O)n(Cc3cc(Cl)ccc3OC)c2C)cc1` belongs “inactive”; to `CCOC(=O)c1[nH]c2ccc(C(=O)OC)cc2c1C(=O)OCC`, 13.5 µM (active); to `Cc1ccc(NC(=O)CSc2cccc3cccnc23)c(C)c1`, 5.36 µM (active).
With `CC(=O)Oc1ccc(C(=O)OCC(=O)c2c(N)n(C)c(=O)n(C)c2=O)cc1OC(C)=O`, the Potency is 4.78 µM (active).
As to `O=C(O)CCN1C(=O)/C(=C/c2ccc(-c3nc4ccccc4s3)o2)SC1=S`, the Potency is 3.79 µM (active).
On to `CN(C)S(=O)(=O)c1cccc(NC(=O)COc2ccccc2C(=O)Nc2ccccc2)c1`, for which the Potency was 13.5 µM (active).
`CCC(=O)NC(c1cccs1)c1cc(Cl)c2cccnc2c1O` (stereo unspecified): the Potency was 1.51 µM (active).
`C=C(CC[C@]12OC(C(=O)O)C(O)(C(=O)O)C(C(=O)O)(O1)C(OC(=O)/C=C/[C@@H](C)C[C@@H](C)CC)C2O)[C@@H](OC(C)=O)[C@H](C)Cc1ccccc1` (stereo partly specified): the Potency is 19 µM (active).
Take `N#Cc1ccc(C(=O)N2CCC3CC2c2cc(-c4ccccc4)ccc23)cc1` (stereo unspecified): the Potency result was “inactive”.
Take `Nc1[nH]nc2ncc3cc4ccccc4nc3c12`: the Potency is 15.1 µM (active).
As for `CC1=NN(c2ccccc2)C(=O)/C1=C\C=C1/N(C)c2ccccc2C1(C)C`, the Potency was 7.57 µM (active).
Regarding `COc1cc([C@H]2Oc3cc([C@H]4Oc5cc(O)cc(O)c5C(=O)[C@@H]4O)ccc3O[C@@H]2CO)ccc1O`, the Potency result was “inactive”.
The entry for `CCOC(=O)N1CCN(S(=O)(=O)c2ccc(C(=O)NNc3nc4ccc(Cl)cc4s3)cc2)CC1` is “inactive”.
Regarding `CNc1ccc(C=C2c3ccccc3-c3ccccc32)cc1`, the Potency was 12 µM (active).
On to `CC1CN(C(=O)c2cc(S(=O)(=O)N(C)c3ccc(F)cc3)ccc2Cl)CC(C)O1` (stereo unspecified), for which the Potency entry is “inactive”.
For the molecule `CN(CCCc1cnc[nH]1)C(=S)NCCCN(Cc1ccc(Cl)cc1)c1ccc(Br)cn1`, the Potency was 19 µM (active).
As for `Cc1ccccc1NC(=O)C1CCN(C(=O)N2CCOc3ccccc32)CC1`, the Potency entry is “inactive”.
For `CCOC(=O)Cc1nnc(NC(=O)CSc2nnc3c4ccccc4n(C)c3n2)s1`, the Potency was 16.9 µM (active).
To `CN(C)c1ccc(/C=C2\C=Cc3ccccc32)cc1[N+](=O)[O-]` belongs 6.75 µM (active).
`NC(=O)c1ccc(NC(=O)COC(=O)/C=C/c2ccc(Br)o2)cc1`: the Potency result is “inactive”.
On to `Cc1nnc2sc(SCC(=O)Nc3ccc(Br)cc3)nn2c1=O`, for which the Potency was 4.78 µM (active).
For `CN(C1=C(N2CCCCC2)C(=O)c2ccccc2C1=O)c1ccccc1`, the Potency was 1.2 µM (active).
The figure for `CC1=CC(=O)Nc2ncccc2O1` is 19 µM (active); for `CCOc1ccc(NC(=O)C2CC(=O)N(CCc3ccc(OC)c(OC)c3)C2)cc1OCC` (stereo unspecified) it is 12 µM (active).
